# In PubChem BioAssay (NCATS):
# Inconclusive results are not listed. Unmarked numbers belong to inactive results. Activity calls are given as the source filed them. Calls follow the shape of the dose curve; as a rule, active = well fitted curve in the direction sought with a large enough effect; inconclusive = small, poorly fitted or top-dose-only effect, or another doubt; inactive = no such curve, though single readings can be large; an effect the other way counts as inactive or inconclusive.
# What was measured:
# [1] = Quantitative High-Throughput drug screen in 47 multiple myeloma cell lines against the NCATS MIPE library collection: NCIH929_DSMZ cell viability assay (AID 1918978); also: nearly all actives have a fitted effect of over 35% in size
# Procedure, shortened: (§1)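 Inhibition of viability over 48 h was scored by ATP content (CellTiter-Glo) in 500-cell wells. Zero and full viability were defined by media-only and DMSO-only wells.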
# [2] = Quantitative High-Throughput drug screen in 47 multiple myeloma cell lines against the NCATS MIPE library collection: MM1S_ATCC cell viability assay (AID 1918980); also: nearly all actives have a fitted effect of over 45% in size
# Procedure, shortened: as §1
# [3] = Quantitative High-Throughput drug screen in 47 multiple myeloma cell lines against the NCATS MIPE library collection: MM1R_ATCC cell viability assay (AID 1918981); also: nearly all actives have a fitted effect of over 35% in size
# Procedure, shortened: as §1
# [4] = Quantitative High-Throughput drug screen in 47 multiple myeloma cell lines against the NCATS MIPE library collection: KMS28PE_JCRB cell viability assay (AID 1918983); also: nearly all actives have a fitted effect of over 35% in size
# Procedure, shortened: as §1
# [5] = Quantitative High-Throughput drug screen in 47 multiple myeloma cell lines against the NCATS MIPE library collection: OCIMY7_PLB cell viability assay (AID 1918987); settings: OCI-MY7 myeloma viability, CellTiter-Glo ATP, 48 h; viability (% of DMSO): at 45.8 µM (top of the series); also: nearly all actives have a fitted effect of over 65% in size
# Procedure, shortened: as §1
# [6] = Quantitative High-Throughput drug screen in 47 multiple myeloma cell lines against the NCATS MIPE library collection: OCIMY5_PLB cell viability assay (AID 1918988); also: nearly all actives have a fitted effect of over 65% in size
# Procedure, shortened: as §1
# [7] = Quantitative High-Throughput drug screen in 47 multiple myeloma cell lines against the NCATS MIPE library collection: OPM1_PLB cell viability assay (AID 1918989); also: nearly all actives have a fitted effect of over 40% in size
# Procedure, shortened: as §1
# [8] = Quantitative High-Throughput drug screen in 47 multiple myeloma cell lines against the NCATS MIPE library collection: U266_ATCC cell viability assay (AID 1919864); also: nearly all actives have a fitted effect of over 35% in size;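 as to viability (% of DMSO control): 0% = media-only wells without cells and 100% = DMSO-only wells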
# Procedure, shortened: as §1
# [9] = Quantitative High-Throughput drug screen in 47 multiple myeloma cell lines against the NCATS MIPE library collection: XG6_PLB cell viability assay (AID 1919865); also: nearly all actives have a fitted effect of over 40% in size
# Procedure, shortened: as §1
# [10] = Quantitative High-Throughput drug screen in 47 multiple myeloma cell lines against the NCATS MIPE library collection: XG1_PLB cell viability assay (AID 1919866); also: nearly all actives have a fitted effect of over 35% in size
# Procedure, shortened: as §1
# [11] = Quantitative High-Throughput drug screen in 47 multiple myeloma cell lines against the NCATS MIPE library collection: PE2_PLB cell viability assay (AID 1919869); also: nearly all actives have a fitted effect of over 35% in size
# Procedure, shortened: as §1
# [12] = Quantitative High-Throughput drug screen in 47 multiple myeloma cell lines against the NCATS MIPE library collection: RPMI8226_ATCC cell viability assay (AID 1919871); also: nearly all actives have a fitted effect of over 30% in size
# Procedure, shortened: as §1
# [13] = Quantitative High-Throughput drug screen in 47 multiple myeloma cell lines against the NCATS MIPE library collection: SKMM1_PLB cell viability assay (AID 1919863); settings: SKMM1 myeloma viability, CellTiter-Glo ATP, 48 h; viability: stronger effect = lower value; also: nearly all actives have a fitted effect of over 35% in size
# Procedure, shortened: as §1
# [14] = Quantitative High-Throughput drug screen in 47 multiple myeloma cell lines against the NCATS MIPE library collection: VP6_DJ cell viability assay (AID 1919867); also: nearly all actives have a fitted effect of over 40% in size
# Procedure, shortened: as §1
# [15] = Quantitative High-Throughput drug screen in 47 multiple myeloma cell lines against the NCATS MIPE library collection: UTMC2_PLB cell viability assay (AID 1919868); settings: CellTiter-Glo ATP luminescence, 48 h; viability (% of DMSO control): at 45.8 µM (top of the series); also: nearly all actives have a fitted effect of over 55% in size;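 as to viability (% of DMSO control): 100% = DMSO-only wells and 0% = media-only wells without cells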
# Procedure, shortened: as §1
# [16] = Quantitative High-Throughput drug screen in 47 multiple myeloma cell lines against the NCATS MIPE library collection: PCM6_Riken cell viability assay (AID 1919870); also: nearly all actives have a fitted effect of over 30% in size
# Procedure, shortened: as §1
# [17] = Quantitative High-Throughput drug screen in 47 multiple myeloma cell lines against the NCATS MIPE library collection: LP1_DSMZ cell viability assay (AID 1918982); also: nearly all actives have a fitted effect of over 35% in size
# Procedure, shortened: as §1
# [18] = Quantitative High-Throughput drug screen in 47 multiple myeloma cell lines against the NCATS MIPE library collection: L363_DSMZ cell viability assay (AID 1918984); also: nearly all actives have a fitted effect of over 40% in size
# Procedure, shortened: as §1
# [19] = Quantitative High-Throughput drug screen in 47 multiple myeloma cell lines against the NCATS MIPE library collection: KMS34_JCRB cell viability assay (AID 1918985); also: nearly all actives have a fitted effect of over 40% in size
# Procedure, shortened: as §1
# [20] = Quantitative High-Throughput drug screen in 47 multiple myeloma cell lines against the NCATS MIPE library collection: OCIMY1_PLB cell viability assay (AID 1918979); also: nearly all actives have a fitted effect of over 35% in size;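 as to viability: 100% = DMSO-only wells and 0% = cell-free media-only wells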
# Procedure, shortened: as §1
# Potency is read from the fitted curve at half-maximal effect.
compound,measurement,setting,value
Cc1c(NC(=O)c2ccc(C(C)(C)C)cc2)cccc1-c1cn(C)c(=O)c(Nc2ccc(C(=O)N3CCOCC3)cc2)n1,Potency,[1],20.9 µM (active)
same,Potency,[2],20.9 µM (active)
same,Potency,[3],20.9 µM (active)
same,Potency,[4],23.5 µM (active)
same,Potency,[5],8.33 µM (active)
same,Potency,[6],16.6 µM (active)
same,Potency,[7],18.7 µM (active)
same,Potency,[8],23.5 µM (active)
same,Potency,[9],20.9 µM (active)
same,Potency,[10],9.35 µM (active)
same,Potency,[11],14.8 µM (active)
same,Potency,[12],14.8 µM (active)
CCOC(=O)C1=C(N)Oc2ccc(Br)cc2C1C(C#N)C(=O)OCC (stereo unspecified),Potency,[1],20.9 µM (active)
same,Potency,[2],16.6 µM (active)
same,Potency,[3],23.5 µM (active)
same,Potency,[4],26.4 µM (active)
same,Potency,[5],7.43 µM (active)
same,Potency,[6],9.35 µM (active)
same,Potency,[13],20.9 µM (active)
same,Potency,[9],18.7 µM (active)
same,Potency,[10],16.6 µM (active)
same,Potency,[14],16.6 µM (active)
same,Potency,[15],18.7 µM (active)
same,Potency,[11],20.9 µM (active)
same,Potency,[16],16.6 µM (active)
same,Potency,[12],26.4 µM (active)
O=c1cc(CN2CCOCC2)occ1OCCCCCSc1ccnc2cc(C(F)(F)F)ccc12,Potency,[1],3.72 µM (active)
same,Potency,[17],18.7 µM (active)
same,Potency,[4],2.64 µM (active)
same,Potency,[18],16.6 µM (active)
same,Potency,[5],11.8 µM (active)
same,Potency,[6],16.6 µM (active)
same,viability,[13],111%
same,Potency,[9],3.32 µM (active)
same,Potency,[10],11.8 µM (active)
same,Potency,[14],7.43 µM (active)
same,Potency,[15],9.35 µM (active)
same,Potency,[11],7.43 µM (active)
same,Potency,[16],9.35 µM (active)
same,Potency,[12],inactive
CC(C)OC(=O)CCCC=CC[C@@H]1[C@H](C=C[C@@H](O)COc2cccc(C(F)(F)F)c2)[C@H](O)C[C@@H]1O,Potency,[1],18.7 µM (active)
same,Potency,[17],14.8 µM (active)
same,Potency,[4],20.9 µM (active)
same,Potency,[19],13.2 µM (active)
same,Potency,[5],14.8 µM (active)
same,Potency,[6],16.6 µM (active)
same,Potency,[13],20.9 µM (active)
same,Potency,[8],20.9 µM (active)
same,Potency,[9],16.6 µM (active)
same,Potency,[10],18.7 µM (active)
same,Potency,[15],16.6 µM (active)
same,Potency,[11],16.6 µM (active)
same,Potency,[16],20.9 µM (active)
Cc1nnc(C(C)C)n1C1C[C@H]2CC[C@@H](C1)N2CC[C@H](NC(=O)C1CCC(F)(F)CC1)c1ccccc1 (stereo partly specified),Potency,[1],9.35 µM (active)
same,Potency,[2],1.05 µM (active)
same,Potency,[3],inactive
same,Potency,[4],inactive
same,Potency,[18],inactive
same,Potency,[6],inactive
same,Potency,[7],inactive
same,viability,[13],147%
same,Potency,[8],11.8 µM (active)
same,Potency,[9],4.69 µM (active)
same,Potency,[15],inactive
O=C(O)c1ccccc1C(=O)Nc1ccc(-c2ccccc2)cc1,Potency,[1],inactive
same,Potency,[3],inactive
same,Potency,[4],inactive
same,Potency,[18],inactive
same,Potency,[5],inactive
same,Potency,[6],inactive
same,Potency,[8],inactive
same,Potency,[15],inactive
same,Potency,[11],inactive
same,Potency,[16],inactive
same,Potency,[12],inactive
O=C(O)[C@H]1O[C@H](Oc2cc3oc(-c4ccccc4)cc(=O)c3c(O)c2O)[C@H](O)[C@@H](O)[C@H]1O,Potency,[1],inactive
same,Potency,[3],23.5 µM (active)
same,Potency,[4],16.6 µM (active)
same,Potency,[18],inactive
same,Potency,[6],23.5 µM (active)
same,Potency,[7],18.7 µM (active)
same,Potency,[13],20.9 µM (active)
same,Potency,[9],inactive
same,Potency,[15],inactive
same,Potency,[11],inactive
same,Potency,[12],4.69 µM (active)
O=c1c(-c2ccc(O)cc2)coc2cc(O)ccc12,Potency,[1],inactive
same,Potency,[2],13.2 µM (active)
same,Potency,[17],inactive
same,Potency,[5],inactive
same,Potency,[6],14.8 µM (active)
same,Potency,[7],inactive
same,Potency,[8],inactive
same,Potency,[9],inactive
same,Potency,[10],inactive
same,Potency,[15],inactive
same,Potency,[11],inactive
same,Potency,[16],inactive
O=C1NC(=O)C(=Cc2ccc3c(c2)OC(F)(F)O3)S1,Potency,[20],inactive
same,Potency,[2],20.9 µM (active)
same,Potency,[17],18.7 µM (active)
same,Potency,[4],inactive
same,Potency,[7],7.43 µM (active)
same,Potency,[8],inactive
same,Potency,[9],1.66 µM (active)
same,Potency,[14],14.8 µM (active)
same,Potency,[15],23.5 µM (active)
same,Potency,[11],20.9 µM (active)
same,Potency,[16],4.18 µM (active)
CN(C)C1CCN(C(=O)c2ccc(NC(=O)Nc3nc(N4CCOCC4)nc(N4CCOCC4)n3)cc2)CC1,Potency,[20],5.9 µM (active)
same,Potency,[2],0.0332 µM (active)
same,Potency,[3],0.0418 µM (active)
same,Potency,[4],0.0132 µM (active)
same,Potency,[5],5.26 µM (active)
same,Potency,[6],0.0418 µM (active)
same,Potency,[12],0.0093 µM (active)
CCN(CC)CCOc1ccc(C(=C(Cl)c2ccccc2)c2ccccc2)cc1,Potency,[20],inactive
same,Potency,[3],inactive
same,Potency,[17],inactive
same,Potency,[4],inactive
same,Potency,[7],inactive
same,Potency,[8],16.6 µM (active)
COc1cc(N2CCC(N3CCN(C)CC3)CC2)ccc1Nc1ncc(Cl)c(Nc2ccccc2S(=O)(=O)C(C)C)n1,Potency,[20],inactive
same,Potency,[5],0.264 µM (active)
same,Potency,[15],inactive
CC(C)OC(=O)C(C)(C)Oc1ccc(C(=O)c2ccc(Cl)cc2)cc1,Potency,[20],inactive
same,Potency,[2],inactive
same,Potency,[4],16.6 µM (active)
same,Potency,[18],inactive
same,Potency,[5],inactive
same,Potency,[8],11.8 µM (active)
same,Potency,[9],inactive
same,Potency,[14],26.4 µM (active)
same,Potency,[15],inactive
same,Potency,[11],20.9 µM (active)
same,Potency,[12],18.7 µM (active)
